In PubChem BioAssay (NCATS):
Inconclusive results are not listed. Where a call stands in place of a potency, no number is given. Unmarked numbers belong to inactive results. Calls of active or inactive are those of the source. Unless noted, calls come from the whole dose curve; as a rule, active = well fitted curve in the direction sought with a large enough effect; inconclusive = small, poorly fitted or top-dose-only effect, or another doubt; inactive = no such curve, though single readings can be large; an effect the other way counts as inactive or inconclusive.

How the values were obtained:
[1] = system: Zika virus NS2B-NS3 protease (linked construct); assay: Primary screen NINDS Rhodamine qHTS for Zika virus inhibitors (AID 1347160); note: nearly all actives have a fitted effect of over 55% in size; note: potency is the fitted concentration of half-maximal effect
Outline: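 Percent inhibition, normalized to uninhibited and enzyme-free controls, is fitted to a 4-parameter Hill equation. Fluorescence change comes from a 15-min cleavage of 1.5 microM bis-peptide Rhodamine110 substrate by 25 nM linked NS2B-NS3 at room temperature.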

[2] = OV-SAHO Cancer Cell Toxicity qHTS against the NCATS CANVASS Library (AID 1347348); note: nearly all actives have a fitted effect of over 55% in size; note: potency is the fitted concentration of half-maximal effect; for activity change, negative = cytotoxicity: series mostly up to about 38 µM
Outline: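 Per well, 1000 cells; exposure 72 h with compound at 11 final concentrations; readout CellTiter-Glo luminescence.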

[3] = COV-362 Cancer Cell Toxicity qHTS against the NCATS CANVASS Library (AID 1347352); note: potency is the fitted concentration of half-maximal effect; for activity change, negative = cytotoxicity: series mostly up to about 38 µM
Outline: (§1)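 qHTS cytotoxicity: compounds tested in 11 concentrations on 1000 seeded cells per well over 72 h; bortezomib served as control; signal from CellTiter-Glo luminescence.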

[4] = qHTS for H2AX Agonists against the NCATS CANVASS Library (AID 1347378)
Outline: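 CHO-K1 cells were plated overnight at 37C, then exposed to compounds (concentration series, 0.76% DMSO final) for 3 hr at 37C. Lysates received Eu-cryptate anti-pH2AX (S139) and d2 anti-H2AX antibodies; after 24 hr at room temperature, TR-FRET 665/620 nm ratio was read.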

[5] = Secretion counterscreen for inhibitors of the SERCaMP assay screened against the NCATS CANVASS Library (AID 1347390);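 note: light from luciferase secreted into medium read as a measure of general secretion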; note: potency is the fitted concentration of half-maximal effect; for activity change, negative = inhibition: series mostly up to about 77 µM
Outline: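 SH-SY5Y cells expressing constitutively secreted GLuc, 1000 cells/well, attached 4 h at 37C, then exposed to compounds (0.001 - 77 uM, 11-pnt series) for 20 h. Coelenterazine added; luminescence read to flag secretory-pathway interferers.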

[6] = Redox Reaction Profiling qHTS: Assay Interference Panel against the NCATS CANVASS Library (AID 1347401); note: potency is the fitted concentration of half-maximal effect
Outline: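 Cell-free redox surrogate: 5 uM resazurin + 200 uM DTT, 50 mM HEPES pH 7.3/50 mM NaCl; cpds pinned, 11-pt qHTS; Ex525/Em598 read t0 and t=15 min, dark.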

[7] = HEK-293 Cancer Cell Toxicity qHTS against the NCATS CANVASS Library (AID 1347355); note: nearly all actives have a fitted effect of over 65% in size; note: potency is the fitted concentration of half-maximal effect; for activity change, negative = cytotoxicity: series mostly up to about 46 µM
Outline: as §1

[8] = qHTS for Activators of p53 Stress Response Pathway screened against the NCATS CANVASS Library (AID 1347388)
Outline: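 Beta-lactamase reporter driven by p53 response elements in HCT-116 cells, read as the 460 nm/530 nm emission ratio after CCF4 loading, following 16 h of exposure to an 11-point series. Cell viability was measured in the same wells by CellTiter-Glo luminescence.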

[9] = KB-8-5-11 Cancer Cell Toxicity qHTS against the NCATS CANVASS Library (AID 1347364); note: nearly all actives have a fitted effect of over 75% in size; note: potency is the fitted concentration of half-maximal effect
Outline: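 Natural products were titrated in 11 points onto KB-8-5-11 cells, 500 per well, and cytotoxicity was scored from CellTiter-Glo luminescence after 72 hr culture.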

[10] = NCATS anti-infectives library activity on the primary C. elegans qHTS viability assay (AID 1745855; calls by dose curve)
Outline: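 Viability is taken from GFP fluorescence of PE254-GFP-FLuc C. elegans imaged by laser cytometry over 7 days. Ten L1 worms per well grow at 21 °C on TOP10 E. coli capsules with titrated compound; levamisole marks toxicity.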

COc1cc2c(cc1OC)[C@@H](c1ccc3c(c1)OCO3)C(C)C(C)C2=O (stereo partly drawn)
Potency [1]: inactive
Potency [2]: inactive
Potency [3]: inactive
Potency [4]: inactive
Potency [5]: inactive
Potency [6]: inactive

C=C1CC[C@@H](Br)C(C)(C)[C@]12CC=C(C)C(=O)C2
Potency [1]: inactive
Potency [2]: inactive
Potency [7]: inactive
Potency [8]: inactive

COc1cc(C2OCC3C(c4ccc(O)c(OC)c4)OCC23)ccc1O (stereo not drawn)
Potency [1]: inactive
activity change, negative = cytotoxicity [2]: -15.1% [at 7.64 µM]
activity change, negative = cytotoxicity [3]: -3.45% [at 7.64 µM]
activation [4]: -3.74% [at 15.3 µM]
activity change, negative = inhibition [5]: 27.5% [at 15.3 µM]
activation (redox signal) [6]: -17.9% [at 11.4 µM]

C/C=C/C1C=CC2CC(C)CC(C)C2C1C(=O)CC(=O)NC(CO)C/C=C/CCCCC (stereo not drawn)
Potency [1]: 11 µM (active)
Potency [4]: inactive
Potency [8]: inactive

CC[C@H]1[C@H](C)[C@H](c2cc(OC)c(OC)cc2OC)[C@@H](C)[C@H](c2cc(OC)c(OC)cc2OC)[C@@]12C=C(OC)C(=O)C=C2OC
Potency [1]: 27.7 µM (active)
Potency [2]: 21.1 µM (active)
Potency [7]: 18.7 µM (active)
Potency [4]: inactive
Potency [8]: inactive
Potency [5]: inactive

C[n+]1cc2cc(C(N)=O)[nH]c3c(=N)c(Cl)c(N)c1c23
Potency [1]: 44 µM (active)
Potency [2]: inactive
Potency [3]: inactive
Potency [7]: inactive
Potency [8]: inactive
Potency [5]: inactive
Potency [6]: 1.92 µM (active)

COc1cc2c(c(O)c1O)C(=O)c1c(coc1C)C2=O
Potency [1]: 3.11 µM (active)
Potency [7]: 9.35 µM (active)
Potency [5]: 27.2 µM (active)

C/C(=C\CC[C@@H](C)[C@H]1CC[C@]2(C)C3=CCC4C(C)(C)[C@@H](O)C[C@@H](O)[C@]4(C)C3[C@H](O)C[C@@]12C)CO (stereo partly drawn)
Potency [1]: 19.6 µM (active)
Potency [8]: inactive
Potency [5]: inactive
Potency [6]: inactive

COc1cc(O)c(C(=O)[C@@H]2[C@H](CC=C(C)C)C(C)=CC[C@H]2c2ccccc2)c(O)c1
Potency [1]: 15.6 µM (active)
Potency [2]: 23.6 µM (active)
Potency [9]: 16.6 µM (active)
Potency [4]: inactive

COc1cc(/C=C/C(=O)OC[C@@H](Cc2ccc(O)c(OC)c2)[C@@H](COC(=O)/C=C/c2ccc(O)c(OC)c2)Cc2ccc(O)c(OC)c2)ccc1O
Potency [1]: 31.1 µM (active)
Potency [2]: 23.6 µM (active)
Potency [3]: 18.8 µM (active)
Potency [7]: 11.8 µM (active)
Potency [8]: inactive
Potency [5]: 38.4 µM (active)
Potency [6]: inactive

CCC(=O)N[C@@H](C[C@H](C)C(Cl)(Cl)Cl)C(=O)N1C(=O)C=C(OC)[C@@H]1CC(C)C
Potency [1]: inactive
Potency [4]: inactive
Potency [8]: inactive
Potency [5]: inactive

C[C@H]1C=C[C@H]2CCCC[C@@H]2[C@H]1C(=O)[C@H]1CC2=C(C(=O)O)CCN2C1=O
Potency [1]: 11 µM (active)
Potency [7]: inactive
Potency [9]: inactive
Potency [8]: inactive
Potency [5]: inactive

C=CC(CCCCC)C1C(=O)NC(=O)C1C(=O)C1C(/C=C/C)C=CC2CC(C(=O)O)CC(C)C21 (stereo not drawn)
Potency [1]: 3.92 µM (active)
Potency [3]: inactive
Potency [5]: inactive
Potency [6]: inactive

CC(=O)O[C@H]1c2ccccc2-c2c3c(cc4c2[C@@H]1N(C(C)=O)CC4)OCO3
Potency [1]: 55.3 µM (active)
Potency [4]: inactive
Potency [8]: inactive
Potency [6]: inactive

CO[C@H]1[C@@H](OC(=O)/C(C)=C\[C@@H]2O[C@@H]2[C@H]2O[C@H]2C)[C@H](O)[C@H](OCC23C[C@@H]4[C@H](C)CC[C@H]4C4(C=O)CC2C=C(C(C)C)C34C(=O)O)O[C@@H]1C (stereo partly drawn)
Potency [1]: 22 µM (active)
Potency [2]: inactive
Potency [7]: inactive
Potency [9]: inactive
Potency [4]: inactive
Potency [6]: inactive

O=C1CC2OCC=C3CN4C5CC3C2[C@@H]2N1c1ccccc1[C@]52C[C@@H]4C1=C[C@H]2C3CC4N(CC[C@@]45c4ccccc4N(C1=O)[C@@H]25)C/C3=C/CO (stereo partly drawn)
Potency [1]: inactive
Potency [7]: 16.6 µM (active)
Potency [5]: inactive

O=C(OC[C@H]1O[C@@H](OC(=O)c2cc(O)c(O)c(O)c2)[C@H](OC(=O)c2cc(O)c(O)c(O)c2)[C@@H](OC(=O)c2cc(O)c(O)c(O)c2)[C@@H]1OC(=O)c1cc(O)c(O)c(O)c1)c1cc(O)c(O)c(O)c1
Potency [1]: 0.877 µM (active)
Potency [5]: inactive
Potency [6]: 24.1 µM (active)
Potency [10]: inactive

C=C1CCC2C(C)(C(=O)O)CCC(CC/C(C)=C/C(=O)NC(CCC(N)=O)C(=O)O)[C@@]2(C)C1 (stereo partly drawn)
Potency [2]: inactive
Potency [3]: inactive
Potency [9]: inactive
Potency [4]: inactive

COc1ccc([C@@H]2CC(=O)c3c(cc(O)c(C/C=C(\C)CCC=C(C)C)c3O)O2)cc1
Potency [1]: 7.2 µM (active)
activity change, negative = cytotoxicity [2]: -12.7% [at 7.64 µM]
activity change, negative = cytotoxicity [3]: 1.08% [at 7.64 µM]
activation [8]: 21.1% [at 9.19 µM]
activity change, negative = inhibition [5]: 35.7% [at 15.3 µM]

CC[C@H](O)CCCCC[C@@H]1NC(=O)[C@H]2CCCCN2C(=O)[C@H]([C@H](C)CC)NC(=O)[C@H](Cc2cn(OC)c3ccccc23)NC1=O
Potency [1]: 15.6 µM (active)
Potency [9]: inactive
Potency [5]: inactive

CN1CC[C@@]2([C@@]34CCN(C)[C@@H]3Nc3ccccc34)c3ccccc3N[C@@H]12
Potency [2]: inactive
Potency [3]: inactive
Potency [7]: inactive
Potency [4]: inactive
Potency [8]: inactive
Potency [5]: inactive
Potency [6]: inactive

CC1=C2CC[C@]3(C)[C@H](CC=C4[C@@H]5CC(C)(C)CC[C@@H]5C(=O)[C@H](O)[C@]43C)[C@@]2(C)C=C(O)C1=O
Potency [1]: 39.2 µM (active)
Potency [8]: inactive
Potency [5]: inactive
Potency [6]: inactive
